Data on 87 compounds can be found in PubChem BioAssay AID1159606 (Sanford-Burnham Center for Chemical Genomics, 2016).

Structures are written as SMILES. The campaign covered roughly 360,000 compounds. About 7,300 (2%) were called active. What follows is part of a selection rich in actives, with near analogues and random picks from the rest. Unmarked numbers belong to inactive results. Rule as the data show it: active = inhibition above about 50%; inactive = the rest.

A short description of this assay: inhibitors of TWEAK-Fn14 signaling, primary screen, luciferase reporter cells, uHTS (AID 1159606). The note with it: TWEAK-stimulated Fn14 reporter cells, luciferase luminescence, 8 h; at 10 µM; active compounds read high. For orientation: In a reporter assay the amount or activity of a reporter protein is the signal.
For orientation: inhibition means the drop in the measured response relative to a control, in per cent. In the case of `O=C(NC(=S)Nc1ccccc1C(=O)O)c1ccc(-c2ccc(Br)cc2)o1`, the inhibition is 47.2%.
Regarding `CC(=O)Nc1cc(-c2ccccc2N(C)C)cn2c(-c3ccc(F)c(Cl)c3)cnc12`, the inhibition was -9.86%.
The value for `CN1CCN(C(=O)CCc2ncc(C(F)(F)F)cc2Cl)CC1` was -4.72%; that for `CC[C@@H]1Cc2cc(O)ccc2C2=C1c1ccc(O)cc1C[C@H]2CC` was 77% (active).
For the compound `CCCCN(C(C)=O)c1ccc2c(c1)C1CC2CCN1Cc1ccccc1` (configuration not stated), the inhibition was -18%.
Then `CN(C)NC(=O)c1csnc1-c1c(Cl)cccc1Cl`, with 4.17%.
Then `O=C(NNc1ccccc1Cl)C(O)(c1cccc(C(F)(F)F)c1)c1cccc(C(F)(F)F)c1`, with 74.5% (active); and `CC(=O)Nc1c2c(nn1-c1cccc(C)c1)CSC2`, with -5.72%; and `CC(C)C[C@@H]1COc2cc(N3CCC[C@@H]3CO)ccc2S(=O)(=O)N1`, with 15.8%.
`O=C(Nc1cccc(NC(=O)c2ccccc2[N+](=O)[O-])c1)c1ccccc1Cl`: the inhibition is -3.52%.
The value for `CC(C)(C)c1ccc(/C=C/C(=O)NCCCn2ccnc2)cc1` was 13.5%; that for `Cc1nnsc1C(=O)Nc1cccc(Cl)c1C` was -11.4%.
With `COc1cccc(-n2c(=S)[nH]c3c(oc4ccccc43)c2=O)c1`, the inhibition is 22.3%.
For the compound `COc1ccccc1C(=O)NC(=S)Nc1ccccc1N1CCCCC1`, the inhibition was 53.6% (active).
For `O=C(OCc1ccccc1F)c1ccc2c(c1)OCCO2`, the inhibition was -12.5%.
For `COc1ccc(C(=O)CSc2n[nH]c(N)n2)cc1`, the inhibition is -14.2%.
On to `Cc1ccc2c(c1)NC(=O)[C@@]1(C)[C@@H](c3ccccc3)[C@H]3COc4ccc(Cl)cc4[C@@H]3N1C2=O`, for which the inhibition was 15.4%.
The value for `CCOc1ccc2nc(NC(=O)c3cc([N+](=O)[O-])ccc3N3CCOCC3)sc2c1` was 58.5% (active); that for `Cc1cc(CNC(=O)C2CCC(=O)N(CCc3ccc(Cl)cc3)C2)no1` (configuration not stated) was 0.87%; that for `CC(=O)Nc1cccc(C(=O)OCC(=O)NCc2cc(C)c(O)c(C)c2)c1` was -19.2%.
As to `Cc1cccc(C)c1-n1nnnc1C1(C)CCC(=O)N1CCOc1ccccc1` (configuration not stated), the inhibition was -0.09%.
Then `COc1ccc2c(c1)CC[C@@H]1[C@@H]2CC[C@]2(C)C(=O)CC[C@@H]12`, with -3.91%; and `O=C(CN1C(=O)/C(=C\c2ccccc2F)SC1=S)Nc1nc2ccccc2s1`, with 29.6%.
Then `O=C1/C(=C\c2ccc([N+](=O)[O-])cc2)CS(=O)(=O)C/C1=C/c1ccc([N+](=O)[O-])cc1`, with 103% (active); and `Cc1ccc(C)c2[nH]c(=O)c(CCNC(=O)CC(C)C)cc12`, with -18.2%.
`Cc1nc(CNS(=O)(=O)c2ccc(Oc3ccccc3)cc2)cs1`: the inhibition was 23.5%.
Then `O=C(Cn1cnc2ccccc2c1=O)NCC1COc2ccccc2O1` (configuration not stated), with 9.26%.
For `CN(C)C(=O)c1cccc(-c2cnc3sc(NCc4ccc5c(c4)OCO5)nn23)c1`, the inhibition is 81.9% (active).
As for `CC(NC(=O)CCCC1CCCCC1)c1ccc(S(N)(=O)=O)cc1` (configuration not stated), the inhibition was 11.9%.
The value for `COC(=O)Nc1ncc(CN2CCCCC2)s1` was 1.88%; that for `Cc1c(Br)c([N+](=O)[O-])nn1CC(=O)N1CCN(Cc2ccccc2)CC1` was -4.42%; that for `CCOC(=O)c1cccc(NC(=O)CN(c2ccc(C)cc2)S(=O)(=O)c2c(C)noc2C)c1` was 57.7% (active).
The value for `C#CCN(N(C)c1ncc(C(F)(F)F)cc1Cl)S(=O)(=O)c1ccc2ccccc2c1` was 18%; that for `Cc1ccc(F)cc1S(=O)(=O)Nc1cccc(C(=O)N2CCCC(C(N)=O)C2)c1` (configuration not stated) was -7.05%.
Then `Cc1ccc(NC(=O)COC(=O)CN2CCSC2=O)cc1F`, with 1.95%.
For the compound `CCOC(=O)C(=Cc1ccccc1)C(=O)c1ccccc1`, the inhibition is 98.4% (active).
The value for `O=C(COC(=O)c1ccco1)Nc1ccc(Cl)cn1` was -3.57%; that for `Cc1ccc(OCC(=O)Nc2ccc(NC(=O)c3cccs3)cc2)c(C)c1` was -68.7%; that for `FC(F)(F)c1ccccc1Cc1c(-c2ccccc2)nc2c3ccccc3ccn12` was 8.37%.
For the compound `O=C1c2ccccc2C(Nc2ccc3c(c2)OCCO3)N1Cc1ccco1` (configuration not stated), the inhibition was 70.9% (active).
Take `COc1cncc(-c2cnc3sc(NCCc4ccccn4)nn23)c1`: the inhibition was 64.8% (active).
Then `CN(C(=O)COC(=O)Cn1cnc2c1c(=O)n(C)c(=O)n2C)C1(C#N)CCCCC1`, with -7.55%; and `Cc1cccnc1CCNC(=O)C1CCC(=O)N(Cc2cccc(F)c2)C1` (configuration not stated), with -10.1%; and `O=C1CC[C@@H](C(=O)N2CSC[C@@H]2C(=O)Nc2ccc(C(F)(F)F)cc2)N1`, with 22.5%.
As for `CC(=O)N1c2ccc(S(=O)(=O)N3CCC(C(=O)N4CCN(c5ccccc5)CC4)CC3)cc2CC1C` (configuration not stated), the inhibition was -8.65%.
Consider `COc1ccccc1NS(=O)(=O)c1ccc(C(=O)N2CCN(c3ccccc3O)CC2)cc1`, for which the inhibition is 9.79%.
In the case of `CCOC(=O)c1cc(NC(=O)SCC(=O)O)c(C)nc1C`, the inhibition was -2.03%.
As to `COc1ccc(C2=Nc3cc(C)ccc3OC2)cc1`, the inhibition is 27.9%.
The value for `CNC(=O)C1CN(C(=O)c2cccc(S(=O)(=O)N3CCc4ccccc43)c2)c2ccccc2O1` (configuration not stated) was 11.3%.
Then `COC(=O)[C@]12CCCCC=C1N(Cc1ccco1)C(=O)[C@H](CC(=O)NCC1CCCCC1)C2`, with -2.8%; and `CC1=CC=CC2=N/C(=N\S(=O)(=O)c3ccc(F)cc3F)c3ccccc3CN12`, with -4.26%.
Then `Cc1ccnc(N2C(=O)c3ccccc3C2Nc2ccc3c(c2)OCCO3)c1` (configuration not stated), with 61.2% (active); and `Cc1noc(C)c1S(=O)(=O)N(CC(=O)Nc1ccc2c(c1)OCCO2)c1ccc(C(C)C)cc1`, with 35.5%.
In the case of `O=C(COC(=O)c1cc(=O)[nH]c2ccccc12)NCc1cccc(Cl)c1`, the inhibition is -18.6%.
For `OCCC#Cc1ccc(N2C(c3ccsc3)=Cc3ccc(F)cc3C2c2c[nH]c3ccccc23)cc1` (configuration not stated), the inhibition is 11.2%.
The value for `O=C1CCCCN1CCCC(=O)N1CCCC(Nc2ccc(F)cc2)C1` (configuration not stated) was 10.3%; that for `Cc1csc(SCC(=O)Nc2sccc2C#N)n1` was 56.5% (active); that for `O=C(OC1CC2CC1[C@H]1CCCCN1C2=O)N1CCOCC1` (some centres not stated) was 24.2%.
The value for `CS(=O)(=O)Nc1cccc(-c2cn3ccccc3n2)c1` was -6.02%; that for `O=C(c1ccc(F)cc1)N1CCC(n2nnc3ccccc32)CC1` was -5.58%; that for `O=C1NNC(c2ccccc2)=N/C1=C\c1ccc(Cl)cc1` was 16.8%.
On to `Cc1nc(NC(=O)c2ccc3c(c2)OCCO3)ccc1Br`, for which the inhibition is 30.4%.
As for `Cc1cccc(C)c1NC(=O)CNC(=O)c1ccc(N2CCOCC2)c([N+](=O)[O-])c1`, the inhibition was 8.19%.
Then `O=C(OCc1nnc(-c2ccccc2)o1)c1cc(=O)[nH]c2ccccc12`, with -0.55%; and `CCCCNC(=O)C[C@@H]1C[C@@]2(C(=O)OCC)CCC=C2N(Cc2cccc3ccccc23)C1=O`, with 14.7%.
For `Cc1ccc(N/C=C/C(=O)c2ccccc2)cc1C`, the inhibition is 66.8% (active).
The value for `CCCN(CC(=O)Nc1ccc(OC)c(OC)c1)CC(=O)Nc1ccc(F)c(F)c1F` was -5.89%; that for `Cc1ccc(-c2cc(=O)[nH]c(NCc3ccccc3)n2)cc1` was 9.23%.
Turning to `CC1CCCCC1NC(=O)CN1CCC(O)(c2ccc3c(c2)OCO3)CC1` (configuration not stated), the inhibition was 3.52%.
Then `CCOC(=O)c1sc(NC(=O)c2sc(C)nc2C)nc1C`, with -39.5%; and `N#CCCN(C(=S)Nc1ccc(Cl)c(Cl)c1)C1CCCCC1`, with 7.89%; and `Cc1cc(C(=O)OCC(=O)Nc2ccc(F)c(F)c2)c(C)o1`, with -6.41%.
For `CC(=O)N1Cc2cc(C(=O)NCc3cccc(F)c3)nc(-c3cccc(C4=CCCC4)c3)c2[C@H]1CCO`, the inhibition is -25.9%.
Then `CCOc1ccc(C(=O)NC(=S)Nc2ccc(NC(=O)C(C)C)cc2)cc1[N+](=O)[O-]`, with 3.3%; and `CN(C)N=Nc1ccc2nc[nH]c2c1`, with -9.3%; and `COCc1cc(=O)[nH]c2cc(NC(=O)C(F)(F)F)c(C)cc12`, with 6.5%.
Then `COc1ccccc1OCc1nc2ccccc2s1`, with 72.9% (active); and `CC(Oc1ccc2c(-c3ccccc3)cc(=O)oc2c1)C(=O)NC(Cc1c[nH]c2ccccc12)C(=O)O` (configuration not stated), with -2.3%; and `CCCCOC(=O)c1ccc(NC(c2ccc(C)cc2)P(=O)(OC)OC)cc1` (configuration not stated), with 4.7%.
With `Cc1ccc(C2Nc3ccccc3C(=O)N2CCN2CCNC2=O)cc1` (configuration not stated), the inhibition was -6.92%.
For `COc1ccc(N2CCN(C(=O)C3CCN(S(=O)(=O)c4ccc(C)cc4)CC3)CC2)cc1`, the inhibition is -13.2%.
As for `COc1ccc(S(=O)(=O)N2CN(CCc3ccc(OC)c(OC)c3)c3nc4ccccc4nc32)cc1`, the inhibition was 14%.
Then `CC(C)(C)NC(=O)Cn1cnc2cc([N+](=O)[O-])ccc2c1=O`, with 83% (active).
For `COC(=O)c1cc2n(n1)CCCNC2=O`, the inhibition is -0.66%.
Then `CSc1ccc(/C=C2\NC(=O)NC2=O)cc1`, with -11.1%; and `O=C1NC[C@H](Cc2ccc(O)cc2)N(C[C@H]2CCCN2C[C@H](Cc2ccccc2)N2C[C@H](Cc3ccccc3)N(CCc3ccccc3)C(=O)C2=O)C1=O`, with -7.56%.
Then `COc1ccc2nc(-c3ccccn3)ccc2c1`, with 61.3% (active).
